An excerpt weighted towards active compounds, which were near 9.4% of everything screened.
NPC1 prom act: NPC1 promoter activation. Huh7 NPC1 promoter luciferase reporter, 24 h. Potency, µM (highest dose often 9.22 µM), for the others: at the highest dose activation, most hits filed as activators. AID 485313. 2.4% of 320,000 active; note: % of control where 0% means no effect; nearly all actives have a fitted effect of over 60% in size
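Huh7 reporter cells (NPC1 promoter driving luciferase) are dosed with compound for 24 h at 37 °C, 5% CO2; luciferase detection reagent is then added and luminescence measured after 10 min at ambient temperature.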
ELG1 genotoxic: induces genotoxicity in HEK293T cells with luciferase-tagged ELG1; 1.3% of 330,000 active; Potency, µM (series often up to 46 µM), without a hit: at the highest dose activity change, positive = activation, usual class: activators; HEK293T ELG1-luciferase reporter, luminescence, 16 h; note: % of control where 0% means no effect; nearly all actives have a fitted effect of over 60% in size
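After overnight (16 hr) compound treatment at 37 °C, ELG1-luciferase HEK293T cells were lysed with ONE-Glo; luminescence quantified 30 min later at room temperature.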
SMN2 splice enh: SMN2 splice variant enhancement. HEK293 SMN2-luciferase splicing reporter, luminescence, 30-36 h. Potency, µM (top dose mostly 46.1 µM), without a hit: at the highest dose activity change, positive = activation, actives largely listed as activators. 2.8% of 210,000 active. AID 1458; note: % of control where 0% means no effect; nearly all actives have a fitted effect of over 55% in size
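qHTS luciferase splicing reporter: luminescence rises when SMN2 exon 7 is included in transfected HEK293 cells. Compound exposure lasted 30-36 h at 37C, with 4.5 mM final sodium butyrate as control, followed by a ONE-Glo read.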
ELG1 repair inh: inhibitors of ELG1-dependent DNA repair in HEK293T cells; HEK293T ELG1-luciferase reporter, luminescence, 16 h; DNA damage induced by 5-fluorouridine; Potency, µM (doses to about 46.1 µM), for inactives: top-dose activity change, negative = inhibition, usual class: inhibitors; AID 504467; 2.3% of 330,000 active; note: % is set by controls: 0 for no effect and ±100 for the full control effect; nearly all actives have a fitted effect of over 55% in size
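Quantitative HTS, concentration-response format. 2,000 cells/well co-treated with 5-fluorouridine and compound, 16 hr in 5% CO2 at 37 °C; ONE-Glo luminescence read after 30 min.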
Rab9 prom act: activators of Rab9 promoter | 2.8% of 320,000 active | Huh7 Rab9 promoter-luciferase reporter, luminescence, 24 h | Potency, µM (titrated, usually from 9.22 µM), for inactives: at the highest dose activation, negative = inhibition, actives largely listed as activators; note: % of control where 0% means no effect; nearly all actives have a fitted effect of over 60% in size
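Luminescence from Amplite-detected luciferase (10 minutes, ambient) reports Rab9 promoter activation. Before that, stable Rab9-luciferase Huh7 cells (1500/well, reduced-serum OP-MEM I plus 10% FBS) were exposed to compound for 24 hours at 37C.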
FLuc modulator: inhibits or activates purified firefly luciferase, miR-21 counter-screen | purified FLuc, Km substrates, luminescence inhibition | Potency, µM (highest dose often 57.5 µM), inactives show at the top dose activity change, negative = inhibition, most hits filed as inhibitors | 6.9% of 360,000 active;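 note: plate controls were vehicle for no effect and reference inhibitor for full effect; nearly all actives have a fitted effect of over 55% in size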
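Purified P. pyralis luciferase, 10 nM final, with Km-level 10 uM D-luciferin and 10 uM ATP in 50 mM Tris acetate pH 7.5, 10 mM Mg acetate, 0.01% Tween-20, 0.05% BSA; 6-point qHTS titration about 60 µM downward; luminescence read.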
ELG1 FLuc counter: luciferase inhibition in cell-free luciferin readout for ELG1 hits | shares compounds with ELG1 repair inh | cell-free firefly luciferase luminescence counter-screen, ViewLux | AID 624247 | Potency, µM (top dose mostly 46.1 µM), for the others: at the highest dose activity change, negative = inhibition, hits mostly inhibitors | 3% of 350 active; note: % is set by controls: 0 for no effect and ±100 for the full control effect
ELG1 Luc conf: confirmation of human ELG1-dependent DNA repair inhibitors. shares compounds with ELG1 repair inh. 68% of 670 active. AID 624248. HEK293T ELG1-luciferase levels, luminescence; cells co-treated with 5-fluorouridine. Potency, µM (highest dose often 46.1 µM), for inactives: top-dose activity change, negative = inhibition, most hits filed as inhibitors; note: % is set by controls: 0 for no effect and ±100 for the full control effect; nearly all actives have a fitted effect of over 55% in size
ELG1 MMS Luc: MMS-stimulated human ELG1 repair inhibition, confirmed; shares compounds with ELG1 repair inh; HEK293T luciferase-tagged ELG1 level, MMS stimulated; Potency, µM (series often up to 46.1 µM), inactives show at the highest dose activity change, negative = inhibition, hits mostly inhibitors; 53% of 670 active; AID 624249; note: % is set by controls: 0 for no effect and ±100 for the full control effect; nearly all actives have a fitted effect of over 60% in size
ELG1 5FU viab: confirmation of ELG1 repair inhibitors: viability with 5FU; Potency, µM (doses to about 46.1 µM), inactives show at the top dose activity change, negative = viability loss, hits mostly cytotoxic; AID 624250; cell viability with 5-FU, ELG1-dependent repair; shares compounds with ELG1 repair inh; 670 tested, under 10 active;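 note: ELG1-luc HEK293T cells cotreated with 5-fluorouridine at 10 µM final; viability measured 16 h after compound addition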
ELG1 MMS viab: confirmation of ELG1 repair inhibitors: viability with MMS. shares compounds with ELG1 repair inh. Cell viability with MMS, ELG1-dependent DNA repair. Potency, µM (series often up to 46.1 µM), for the others: top-dose activity change, negative = viability loss, most hits filed as cytotoxic. 33% of 670 active. AID 624251;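 note: ELG1-luc HEK293T cells co-treated with 10 µM MMS; viability read 16 h after compound addition; % is set by controls: 0 for no effect and ±100 for the full control effect; nearly all actives have a fitted effect of over 60% in size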
Cell viab unstim: unstimulated viability counter-screen for ELG1 repair hits. shares compounds with ELG1 repair inh. cell viability counter-screen, unstimulated, luminescence. Potency, µM (series often up to 45.9 µM), inactives show top-dose activity change, negative = loss of viability, actives largely listed as cytotoxic. 8% of 900 active. AID 624252;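 note: compound exposure lasted 16 hours before reading; % is set by controls: 0 for no effect and ±100 for the full control effect; nearly all actives have a fitted effect of over 55% in size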
FLuc enzyme: counter-screen for ELG1 repair inhibitors: firefly luciferase inhibition. Potency, µM (titrated, usually from 57.5 µM), for inactives: at the highest dose activity, negative = inhibition, usual class: inhibitors. shares compounds with ELG1 repair inh. purified firefly luciferase, luminescence counter-screen. AID 624253. 10% of 350 active; note: % is set by controls: 0 for no effect and ±100 for the full control effect
* marks the source's active call; other numbers are inactive results; u = inconclusive; x = no result shown. Calls come from the whole dose curve; as a rule, active = well fitted curve in the direction sought with a large enough effect; inconclusive = small, poorly fitted or top-dose-only effect, or another doubt; inactive = no such curve, though single readings can be large; an effect the other way counts as inactive or inconclusive. Potency is the fitted concentration of half-maximal effect.

SMILES | NPC1 prom act | ELG1 genotoxic | SMN2 splice enh | ELG1 repair inh | Rab9 prom act | FLuc modulator | ELG1 FLuc counter | Cell viab unstim | FLuc enzyme | others
Cc1cc(C(=O)OCC(=O)NC(=O)c2cccn2C)c2ccccc2n1 | -5.8% | 0.8% | x | u | -3.9% | 5.8% | x | x | x
CCC(COC(=O)NC)NC(=O)Oc1cccc(C)c1 (centres undefined) | -3.4% | 3.2% | 10.4% | u | 6.6% | -1.6% | x | x | x
CC1O[C@@H](OC2CC[C@@]3(C=O)C4CC[C@]5(C)C(C6=CC(=O)OC6)CC[C@@]5(O)C4CC[C@]3(O)C2)C(O)C(O)C1O (some centres undefined) | x | x | -108.7% | x | x | x | u | 0.141µM* | -8.4% | ELG1 Luc conf=0.315µM*;ELG1 MMS Luc=0.158µM*;ELG1 5FU viab=u;ELG1 MMS viab=0.281µM*
C=CCN1C(=O)/C(=C/c2ccc(Br)s2)C(=O)NC1=S | -7.7% | u | x | 11.3% | -5.3% | u | x | x | x
CCOC(=O)C1OC1(C)c1ccccc1 (centres undefined) | x | x | 1.0% | x | x | x | x | x | x
C[C@]12C/C(=C/O)C(=O)C[C@@H]1CC[C@@H]1[C@@H]2CC[C@@]2(C)[C@H]1CC[C@]2(C)O | x | x | -1.5% | x | x | x | x | x | x
CCCCCCCCCCCCCC(=O)O[C@@H]1[C@@H](C)[C@@]2(O)[C@H](C=C(CO)C[C@]3(O)C(=O)C(C)=C[C@@H]23)[C@@H]2C(C)(C)C12OC(C)=O (some centres undefined) | x | x | 15.2% | x | x | x | 78.6% | u | u
[O-][Cl+]O | x | x | 3.2% | x | x | x | x | x | x
Nc1c(C(=O)Nc2ccc(OC(F)(F)F)cc2)sc2nc3c(cc12)N1CCC3CC1 | x | x | -27.0% | x | x | 1.4% | x | x | x
CCCC(=O)O[C@@H]1[C@@H](C)[C@@]2(O)[C@@H](C=C(CO)C[C@]3(O)C(=O)C(C)=C[C@@H]23)[C@@H]2C(C)(C)[C@]12OC(=O)CCC | x | x | x | x | x | x | x | u | x
O=C(CN1CC(c2ccccc2)CC1=O)Nc1cccc(F)c1 (centres undefined) | -7.4% | -0.1% | -5.8% | 0.6% | -2.2% | -0.6% | x | x | x
COc1cc2c(cc1OC)C1C(=O)c3c(cc4c(c3O)C=CC(C)(C)O4)OC1CO2 (centres undefined) | x | x | -57.6% | x | x | x | -2.8% | u | u | ELG1 Luc conf=u;ELG1 MMS Luc=0.706µM*;ELG1 5FU viab=-3.5%;ELG1 MMS viab=0.792µM*
